# From the supplement of paper PMC9254222
# The full ranking holds about 1,100 compounds; the median of “Wnt reporter firefly/Renilla luciferase ratio relative to plate median” is about 1.1, and the highest 2% start at about 1.6. For the sample, the highest values were picked, then their nearest neighbours and some compounds at random.
# Tested on: HEK293T (UBE3A T485A transfected, BAR Wnt reporter)
# Experiment: Wnt reporter firefly/Renilla luciferase ratio relative to plate median (fold (linear ratio)); higher = more Wnt/beta-catenin reporter activation
# Settings: 24 h
# Method in brief: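 HEK293T cells were seeded at 4500 cells/well in white 384-well plates and grown in DMEM with 10% FBS at 37°C and 5% CO2. The cells were transfected using Fugene 6 with a BAR firefly luciferase Wnt reporter, TK-Renilla and an expression plasmid, and four hours later robots added the chemicals at 0.01–100 uM for 24 h before a Dual-Glo luciferase readout. Wnt activity was taken as the firefly/Renilla ratio and cell health as raw Renilla, each median-centred per plate. Values are averages of four biological replicates.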
SMILES,Wnt reporter firefly/Renilla luciferase ratio (concentration: 0.1 uM),Wnt reporter firefly/Renilla luciferase ratio (concentration: 1 uM),Wnt reporter firefly/Renilla luciferase ratio (concentration: 10 uM),Wnt reporter firefly/Renilla luciferase ratio (concentration: 100 uM),Wnt reporter firefly/Renilla luciferase ratio (concentration: 0.01 uM)
COP(=S)(OC)SCn1nnc2ccccc2c1=O [Azinphos-methyl],0.911,0.978,0.89,0.837,1.01
C#CCOS(=O)OC1CCCCC1Oc1ccc(C(C)(C)C)cc1 (stereo not drawn) [Propargite],1.16,1.02,0.934,0.259,1.24
CC(C)N1C(=O)c2ccccc2NS1(=O)=O [Bentazone],0.947,0.964,0.949,0.329,1.46
CCC(=NOC/C=C/Cl)C1=C(O)CC(C2CCOCC2)CC1=O (stereo not drawn) [Tepraloxydim],0.79,1.12,1.08,1.18,0.655
"Nn1cnnc1 [4-Amino-1,2,4-triazole]",1.22,0.928,1.27,1.43,
"Cc1ccc([N+](=O)[O-])cc1C [1,2-Dimethyl-4-nitrobenzene]",0.844,1.17,1.19,1.42,
O=[N+]([O-])c1c(Cl)c(Cl)c(Cl)c(Cl)c1Cl [Pentachloronitrobenzene],0.765,1,0.856,1.26,0.743
CC(Oc1cccc(Cl)c1)C(=O)O (stereo unspecified) [Cloprop],1.51,1.12,1.28,1.45,1.31
CC(C)C1(C)N=C(c2ncccc2C(=O)O)NC1=O (stereo unspecified) [Imazapyr],1.29,1.04,1.09,1.24,1.14
COC(=O)c1c(C(F)F)nc(C(F)(F)F)c(C2=NCCS2)c1CC(C)C [Thiazopyr],0.899,0.947,0.872,0.82,0.815
CC(C)OC(=O)Nc1cccc(Cl)c1 [Chlorpropham],1.78,1.23,1.47,0.823,1.45
OC(c1ccc(Cl)cc1)(c1ccc(Cl)cc1)C(Cl)(Cl)Cl [Dicofol],1.37,1.17,1.3,1.06,1.23
CCOP(=S)(OCC)Oc1nc(Cl)c(Cl)cc1Cl [Chlorpyrifos],1.11,1.01,0.926,1.12,
O=C(Nc1ccccc1)Nc1ccnc(Cl)c1 [Forchlorfenuron],1.16,0.957,0.694,,1.1
"ClCC(Cl)CCl [1,2,3-Trichloropropane]",1.21,1.09,1.12,1.41,
COC(=O)N(C(=O)N1CO[C@@]2(C(=O)OC)Cc3cc(Cl)ccc3C2=N1)c1ccc(OC(F)(F)F)cc1 [Indoxacarb],0.96,1.2,0.895,0.242,0.92
CNC(=O)N(C)c1nnc(C(C)(C)C)s1 [Tebuthiuron],1.39,1.32,1.67,1.5,1.35
Cc1c(COC(=O)[C@H]2[C@@H](/C=C(\Cl)C(F)(F)F)C2(C)C)cccc1-c1ccccc1 [Bifenthrin],1.35,1.11,0.982,0.325,0.843
CCCCCCOC(=O)c1ccccc1C(=O)OCCCCCC [Dihexyl phthalate],1.05,0.965,1.29,0.728,
CC(C)(C)C(O)/C(=C\c1ccc(Cl)cc1Cl)n1cncn1 (stereo not drawn) [Diniconazole],1.05,0.977,0.744,,1.09
"Cc1cccc([N+](=O)[O-])c1C [1,2-Dimethyl-3-nitrobenzene]",0.993,0.898,0.848,1.57,
CCC(=O)Nc1ccc(Cl)c(Cl)c1 [Propanil],1.71,0.955,1.25,0.294,1.31

SMILES,Wnt reporter firefly/Renilla luciferase ratio (concentration: 0.1 uM),Wnt reporter firefly/Renilla luciferase ratio (concentration: 1 uM),Wnt reporter firefly/Renilla luciferase ratio (concentration: 10 uM),Wnt reporter firefly/Renilla luciferase ratio (concentration: 100 uM),Wnt reporter firefly/Renilla luciferase ratio (concentration: 0.01 uM)
COP(=S)(OC)Oc1ccc(SC)c(C)c1 [Fenthion],0.993,1.04,1.08,0.984,1.02
ClC1=C(Cl)C(Cl)(Cl)C(Cl)=C1Cl [Hexachlorocyclopentadiene],1.24,0.958,1.02,0.638,
CC(C)(OOC(C)(C)c1ccccc1)c1ccccc1 [Dicumyl peroxide],1.15,0.998,0.968,1.39,
CCCCCOC(=O)c1ccccc1C(=O)OCCCCC [Dipentyl phthalate],1.06,1.36,1.14,1.15,
O=C(O)C(F)(F)C(F)(F)C(F)(F)C(F)(F)C(F)(F)C(F)(F)C(F)(F)C(F)(F)C(F)(F)F,0.93,1.14,1.04,1.19,
CCCN(CCOc1c(Cl)cc(Cl)cc1Cl)C(=O)n1ccnc1 [Prochloraz],1.15,0.904,1.05,0.247,1.14
CCOP(=O)(SC(C)CC)N1CCSC1=O (stereo unspecified) [Fosthiazate],0.761,0.922,1.5,0.772,0.839
CCc1nn(C)c(C(=O)NCc2ccc(C(C)(C)C)cc2)c1Cl [Tebufenpyrad],0.632,0.279,0.218,0.51,0.583
Cn1cc(-c2ccccc2)c(=O)c(-c2cccc(C(F)(F)F)c2)c1 [Fluridone],1.28,0.917,0.825,0.175,
N#Cc1c[nH]cc1-c1cccc2c1OC(F)(F)O2 [Fludioxonil],0.842,0.847,1.04,0.858,0.759
CCCN(CCC)N=O [N-Nitrosodipropylamine],1.18,0.939,1.15,1.06,
Clc1ccc(C(c2ccccc2Cl)C(Cl)(Cl)Cl)cc1 (stereo unspecified),0.989,0.858,0.978,1.08,
CCCN(CCC)c1c([N+](=O)[O-])cc(C(C)C)cc1[N+](=O)[O-] [Isopropalin],1.07,1.04,1.11,1.31,
CCOP(=S)(OCC)SCSC(C)(C)C [Terbufos],1.28,1.01,1.16,1.27,
COC(=O)c1ccccc1C(=O)OC [Dimethyl phthalate],1.21,1.21,1.2,1.42,1.03
COC(=CC(N)=O)C(C)C(C=Cc1csc(-c2csc(C(C)C=CC=CC(C)C)n2)n1)OC (stereo unspecified) [Myxothiazol],0.921,0.539,0.492,,1.41
c1ccc2c(c1)Nc1ccccc1S2 [Phenothiazine],1.08,1.01,0.726,0.188,
Nc1ccc(Cl)cc1 [4-Chloroaniline],1.15,1.08,0.914,0.367,
CS/C(C)=N/OC(=O)N(C)SN(C)C(=O)O/N=C(\C)SC [Thiodicarb],1.86,1.6,1.15,,1.53
NC(=O)[O-].[NH4+] [Ammonium carbamate],0.817,0.94,0.934,1.31,
c1ccc(-c2ccccc2)cc1 [Biphenyl],1.39,1.01,1.25,1.46,
O=P(OC(CCl)CCl)(OC(CCl)CCl)OC(CCl)CCl,1.19,0.764,1.31,0.44,

SMILES,Wnt reporter firefly/Renilla luciferase ratio (concentration: 0.1 uM),Wnt reporter firefly/Renilla luciferase ratio (concentration: 1 uM),Wnt reporter firefly/Renilla luciferase ratio (concentration: 10 uM),Wnt reporter firefly/Renilla luciferase ratio (concentration: 100 uM),Wnt reporter firefly/Renilla luciferase ratio (concentration: 0.01 uM)
COP(=S)(OC)SCN1C(=O)c2ccccc2C1=O [Phosmet],1.07,0.925,1.47,1.65,
NC1=NC(O)C2C3OC4(O)OC(C(O)C2(N1)C4O)C3(O)CO (stereo unspecified) [Tetrodotoxin (TTX)],1.12,1.09,1.06,1.8,1.05
O=S(=O)([O-])C(F)(F)C(F)(F)C(F)(F)C(F)(F)C(F)(F)C(F)(F)F.[K+],1.21,0.967,1.07,1.21,
O=C(O)C(F)(F)C(F)(F)C(F)(F)C(F)(F)C(F)(F)F,1.16,1.48,1.38,2.14,
"CN(C)c1ccc(Cc2ccc(N(C)C)cc2)cc1 [4,4'-Methylenebis(N,N-dimethylaniline)]",1.02,1.07,1.14,0.474,
CCc1cccc(C)c1N(C(=O)CCl)C(C)COC (stereo unspecified) [Metolachlor],1.6,0.921,0.833,0.28,0.768
CN1C2CC(OC(=O)C(CO)c3ccccc3)CC1C1OC12 (stereo unspecified) [Scopolamine],1.56,1.15,1.24,1.26,1.61
"Cc1cc(-c2ccc(N)c(C)c2)ccc1N [3,3'-Dimethylbenzidine]",1.15,0.925,0.831,0.556,
CCOc1cccc([C@]2(N3CCN(c4ccccc4)CC3)CC[C@@H](C)CC2)c1.CS(=O)(=O)O,1.38,0.926,1.05,1.12,
"c1ccc(NNc2ccccc2)cc1 [1,2-Diphenylhydrazine]",1.25,1.04,1.19,1.27,
CNC(=O)/C=C(\C)OP(=O)(OC)OC [Monocrotophos],1.1,1.22,1.06,1.12,0.971
Nc1cc2c3c(c1)C(c1ccccc1)=N[C@@H](NC(=O)c1cccnc1)C(=O)N3CC2,1.19,0.977,1.24,0.802,
CC(C)Oc1cccc(NC(=O)c2ccccc2C(F)(F)F)c1 [Flutolanil],0.79,1.01,0.768,0.559,0.682
CC(C)(C)OOC(=O)c1ccccc1 [tert-Butyl perbenzoate],1.06,0.994,1.24,0.688,
CCN(CC)N=O [N-Nitrosodiethylamine],1.12,1.13,1.27,1.82,
C1=Cc2cccc3cccc1c23 [Acenaphthylene],1.29,1.26,1.41,0.898,
COP(=O)(OC)OC=C(Cl)Cl [Dichlorvos],1.67,1.4,1.34,1.21,1.2
"Oc1ccc(Cl)cc1Cl [2,4-Dichlorophenol]",1.06,1.15,1.36,1.47,
CC(=O)N=C1C=CC(=O)C=C1,1.17,1,0.923,1.08,0.925
CCCCCCCCCCCCCN1CC(C)OC(C)C1 (stereo unspecified) [Tridemorph],1.09,1.23,1.04,1.05,
CCCCCCCc1ccc(O)cc1 [4-Heptylphenol],0.655,0.978,1.2,1.01,
"CC(C)(C)CC(C)(C)c1ccc(O)cc1 [4-(1,1,3,3-Tetramethylbutyl)phenol]",1.03,0.968,1.15,0.935,
